Screening data as filed in PubChem.
Apoferritin bind: qHTS Assay for Identification of Novel General Anesthetics; Ferritin light chain (Equus caballus), P02791; AID 485281, 2010; Potency, µM (top dose mostly 77.5 µM), for the others: top-dose activity change, negative = displacement, hits mostly inhibitors; hit rate 0.074% among 350,000; apoferritin/1-aminoanthracene competitive binding, fluorescence; also: potency is read from the fitted curve at half-maximal effect; % is scaled to controls: 0 for no effect and ±100 for the full control effect; nearly all actives have a fitted effect of over 20% in size
Target sequence (P02791 2-175 limits assumed): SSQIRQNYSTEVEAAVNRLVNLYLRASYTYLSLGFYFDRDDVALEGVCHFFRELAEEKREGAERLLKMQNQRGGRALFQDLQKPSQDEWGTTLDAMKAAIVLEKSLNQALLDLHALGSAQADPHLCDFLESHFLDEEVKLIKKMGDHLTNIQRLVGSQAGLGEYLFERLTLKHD
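Concentration-response curves derived by four-parameter Hill fitting of normalized fluorescence, where compounds displaced 1-AMA from 10 uM horse apoferritin following a brief 10 min room-temperature incubation; propofol titration acted as positive control.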
Nrf2 activator: qHTS of Nrf2 Activators. AREc32 ARE-luciferase reporter (MCF7-derived line), luminescence, 24 h. Potency, µM (titrated, usually from 46.1 µM), inactives show top-dose activation, hits mostly activators. hit rate 0.31% among 410,000; also: potency is read from the fitted curve at half-maximal effect; % of control where 0% means no effect; nearly all actives have a fitted effect of over 65% in size
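ARE activation measured as luciferase luminescence (Steady-Glo, 30 min RT) in AREc32_Fluc cells after 24 hr compound exposure at 37 deg C, 5% CO2; cells seeded overnight at 1000/well in OPTI-MEM, 5% FBS.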
Giardia killer: Small Molecules that selectively kill Giardia lamblia: qHTS; Giardia lamblia trophozoite viability; hit rate 0.15% among 340,000; activity change, % at 7.66 µM, hits read low; in the data active = activity change below about -80%; inconclusive = between about -30% and that limit;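 also: parasites exposed to compound for two days anaerobically before the ATP read; % is scaled to controls: 0 for no effect and ±100 for the full control effect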
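Trophozoites 100 cells/well + cpd; 48 hrs, 37 deg C, anaerobic. ATPLite 1-Step added, 15-30 min RT, luminescence read (ATP-based viability).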
A549 viability: Nrf2 qHTS screen for inhibitors: counterscreen for cytotoxicity | Potency, µM (titrated, usually from 46 µM), for inactives: top-dose activity change, negative = cytotoxicity, usual class: inhibitors | hit rate 0.16% among 390,000 | A549 ARE-Fluc cells, CellTiter-Fluor viability, 18-24 h; also: potency is read from the fitted curve at half-maximal effect; % is scaled to controls: 0 for no effect and ±100 for the full control effect
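A549 ARE-Fluc cells in 5% FBS OPTI-MEM, 5000 cells/well, rested 2 h then exposed to compounds in concentration-response for 18-24 h at 37 °C. Viability by CellTiter-Fluor fluorescence (Ex 405/Em 525) after 30 min; luciferase luminescence (BugLite, 15 min, RT) read afterwards.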
IDH1 R132H inh: qHTS for Inhibitors of mutant isocitrate dehydrogenase 1 (IDH1): qHTS; IDH1-R132H enzyme, NADPH consumption, diaphorase/resazurin fluorescence; Isocitrate dehydrogenase [NADP] cytoplasmic (Homo sapiens), O75874; Potency, µM (top dose mostly 76.6 µM), inactives show at the highest dose activity change, negative = inhibition, usual class: inhibitors; AID 602179, 2012; hit rate 0.093% among 390,000; also: potency is read from the fitted curve at half-maximal effect; % is scaled to controls: 0 for no effect and ±100 for the full control effect; nearly all actives have a fitted effect of over 65% in size
Target sequence (O75874 whole entry R132H, stated change not applied): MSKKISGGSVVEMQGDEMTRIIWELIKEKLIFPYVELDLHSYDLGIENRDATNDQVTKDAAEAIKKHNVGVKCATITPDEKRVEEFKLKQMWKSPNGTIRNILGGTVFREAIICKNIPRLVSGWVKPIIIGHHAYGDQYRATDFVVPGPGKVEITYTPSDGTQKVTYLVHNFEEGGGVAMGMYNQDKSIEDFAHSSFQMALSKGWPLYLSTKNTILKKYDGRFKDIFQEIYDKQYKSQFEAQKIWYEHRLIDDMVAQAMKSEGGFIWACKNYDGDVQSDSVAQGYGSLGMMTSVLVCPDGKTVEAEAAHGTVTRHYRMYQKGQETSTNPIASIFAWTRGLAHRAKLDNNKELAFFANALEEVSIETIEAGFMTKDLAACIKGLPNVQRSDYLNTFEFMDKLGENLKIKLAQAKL
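IDH1-R132H (0.5 ug/mL dispensed) in pH 7.5 Tris buffer was preincubated 30 min with compound, then given a substrate mix of 0.016 mM NADPH and 2 mM alpha-KG for 80 min at room temperature; remaining NADPH was read by diaphorase/resazurin fluorescence.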
Nrf2 inh: Nrf2 qHTS screen for inhibitors; hit rate 2.1% among 360,000; Potency, µM (series often up to 46 µM), for inactives: top-dose activity change, negative = inhibition, most hits filed as inhibitors; A549 ARE-Fluc reporter, luciferase luminescence, 18-24 h; AID 504444, 2011; also: potency is read from the fitted curve at half-maximal effect; % is scaled to controls: 0 for no effect and ±100 for the full control effect; nearly all actives have a fitted effect of over 60% in size
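A549 ARE_Fluc cells, 5000/well, 5% FBS OPTI-MEM; compounds in dose-response, 18-24 h at 37 °C/5% CO2; CellTiter-Fluor viability read (Ex 405/Em 525), then BugLite luciferase luminescence = Nrf2 activity.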
An asterisk follows results filed as active; ? = inconclusive; · = not tested or not shown; [ ] = another dose, or the depositor's remark. An excerpt weighted towards active compounds, which were near 2.3% of everything screened. Unless noted, calls follow the shape of the dose curve; as a rule, active = well fitted curve in the direction sought with a large enough effect; inconclusive = small, poorly fitted or top-dose-only effect, or another doubt; inactive = no such curve, though single readings can be large; an effect the other way counts as inactive or inconclusive.

SMILES | Apoferritin bind | Nrf2 activator | Giardia killer | A549 viability | IDH1 R132H inh | Nrf2 inh
Cc1nc2cc(-c3ccccc3)nn2c(C)c1CCC(=O)N1CCN(c2ccccn2)CC1 | -2.6% | · | · | · | · | ·
Cc1cc(NC(=O)CCC(=O)N(c2cccnc2)C(C(=O)NC2CCCC2)c2ccccc2F)no1 (stereo unspecified) | -9.4% | 0.4% | -11.7 | -16.0% | ? | 4.3%
Cc1nc(N2CCN(S(=O)(=O)c3ccc(F)cc3)CC2)c2c(-c3cccs3)csc2n1 | 6.3% | -0.2% | 30.6 | 4.9% | -8.8% | 16.4µM*
Cc1ccc(NC(=O)c2nc[nH]c2C(=O)N[C@H](C)c2ccccc2)cc1 | · | -2.2% | -8.7 | -5.5% | -4.6% | ?
CC1(O)c2ccccc2C(=O)N1Cc1ccccc1 (stereo unspecified) | -16.9% | 0.5% | 7.5 | -7.6% | 5.2% | -20.3%
CCCCN1C(=O)c2[nH]nc(-c3ccccc3O)c2C1c1ccc(OCc2ccccc2)c(OC)c1 (stereo unspecified) | -8.0% | -0.3% | · | -13.8% | -23.4% | ?
CN(C)c1ccc(C=c2c3ccccc3n3c2cc(-c2ccc(Cl)cc2)[n+]3C)cc1 | · | 26.0% | 32.2 | ? | -4.6% | ?
CC(=O)OC1(C(C)=O)CCC2C3CC(C(F)(F)F)C4=CC(=O)CCC4(C)C3CCC21C (stereo unspecified) | · | 7.08µM* | -11.1 | -6.0% | -4.3% | -14.1%
COc1ccc(N2C(N)=C(C#N)C(c3cc(CN4CCOCC4)cs3)C3=C2CCCC3=O)cc1 (stereo unspecified) | 2.2% | 4.1% | · | -15.9% | 0.0% | ·
O=C(NCCc1ccc(Cl)cc1)c1ccc(CS(=O)Cc2ccc(Cl)cc2)o1 (stereo unspecified) | -5.2% | 1.9% | -6.2 | ? | -9.8% | 25.9µM*
Cc1ccc(F)cc1NC(=O)/C=C/c1ccc(S(=O)(=O)N2CCOCC2)cc1 | · | 0.3% | -5.3 | -10.4% | -29.6% | 16.4µM*
COc1ccc(NC(=O)COC(=O)c2c3c(nc4ccccc24)CCCC3)cc1Cl | ? | -0.8% | -0.2 | ? | -8.5% | 23.1µM*
O=C(COc1ccccc1)N/N=C/c1ccc([N+](=O)[O-])o1 | -10.8% | 9.8% | -96.9* | ? | 16.1% | 13µM*
Cc1ccc(NC(=O)c2cc(S(=O)(=O)N3CCCCC3)ccc2N2CCOCC2)cc1 | · | -0.9% | · | · | 5.9% | ·
CCc1nc2c(OCc3ccc(Cl)cc3)cccn2c1N(C=O)Cc1ccc(OC)cc1 | · | 2.2% | · | · | · | ·
COc1cccc(CC(=O)Nc2nc(-c3cc(OC)ccc3OC)cs2)c1 | 66.4% | 0.1% | 6.5 | -1.5% | 3.7% | -12.8%
Cc1ccc(NC(=O)c2ccc(NS(=O)(=O)/C=C/c3ccccc3)cc2)nc1 | -16.2% | 2.1% | 3.8 | -7.2% | -4.3% | 20.6µM*
CCC(=O)NC(c1cccs1)c1cc([N+](=O)[O-])c2cccnc2c1O (stereo unspecified) | -5.0% | -0.3% | 10.0 | ? | ? | ?
CC(C)CN(CC(C)C)C(=S)Nc1ccc(Cl)cc1 | -20.1% | 6.0% | -2.6 | -21.6% | -1.9% | 25.9µM*
Cc1ccc(COC(=O)c2cccc(S(=O)(=O)N3CCCCCC3)c2)cc1 | · | -0.2% | 20.5 | -3.6% | 1.2% | -0.5%
CC(CCc1ccccc1)NC(=O)COC(=O)c1ccc([N+](=O)[O-])cc1 (stereo unspecified) | -3.3% | -0.6% | -28.0 | 4.7% | 7.3% | -7.1%
Nc1ncnc2c1ncn2[C@@H]1O[C@H](C(=O)N2CCC[C@@H]2C(=O)OCc2ccccc2)[C@@H](O)[C@H]1O | · | -0.2% | · | · | · | ·
CN(C)CCNC(=O)c1ccccc1 | -2.5% | 3.0% | 2.1 | -8.8% | 9.6% | 7.2%
Cc1cc(C(=O)CSc2nnc(-c3cccs3)o2)c(C)n1-c1ccccc1 | 3.7% | -0.5% | -9.9 | -3.3% | 13.6% | 20.6µM*
CC1Cc2ccccc2N1C(=O)CSc1nnc(-c2ccccc2Cl)o1 (stereo unspecified) | 8.7% | 1.78µM* | · | 0.2% | · | -29.5%
